Experimental data from PubChem BioAssay (NCATS).
Inconclusive results are not listed. Calls of active or inactive are those of the source. Unless noted, the call rests on the fitted dose curve; in most records, active means well fitted curve in the direction sought with a large enough effect; inconclusive means small, poorly fitted or top-dose-only effect, or another doubt; inactive means no such curve, though single readings can be large; an effect the other way counts as inactive or inconclusive.

How the values were obtained:
[1] = molecular target: Glucocorticoid receptor (Homo sapiens) (UniProt P04150); test: GR-GFP Redistribution (AID 450;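 active means compounds whose dose series gives a full or clear partial fitted curve of increased nuclear translocation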; further: potency means the concentration at half of the fitted maximal effect); settings: U2OS GR-GFP nuclear translocation, laser cytometry, 2 h
Chain of Glucocorticoid receptor (Homo sapiens) (P04150 whole entry, looked up, the tested form may be a part): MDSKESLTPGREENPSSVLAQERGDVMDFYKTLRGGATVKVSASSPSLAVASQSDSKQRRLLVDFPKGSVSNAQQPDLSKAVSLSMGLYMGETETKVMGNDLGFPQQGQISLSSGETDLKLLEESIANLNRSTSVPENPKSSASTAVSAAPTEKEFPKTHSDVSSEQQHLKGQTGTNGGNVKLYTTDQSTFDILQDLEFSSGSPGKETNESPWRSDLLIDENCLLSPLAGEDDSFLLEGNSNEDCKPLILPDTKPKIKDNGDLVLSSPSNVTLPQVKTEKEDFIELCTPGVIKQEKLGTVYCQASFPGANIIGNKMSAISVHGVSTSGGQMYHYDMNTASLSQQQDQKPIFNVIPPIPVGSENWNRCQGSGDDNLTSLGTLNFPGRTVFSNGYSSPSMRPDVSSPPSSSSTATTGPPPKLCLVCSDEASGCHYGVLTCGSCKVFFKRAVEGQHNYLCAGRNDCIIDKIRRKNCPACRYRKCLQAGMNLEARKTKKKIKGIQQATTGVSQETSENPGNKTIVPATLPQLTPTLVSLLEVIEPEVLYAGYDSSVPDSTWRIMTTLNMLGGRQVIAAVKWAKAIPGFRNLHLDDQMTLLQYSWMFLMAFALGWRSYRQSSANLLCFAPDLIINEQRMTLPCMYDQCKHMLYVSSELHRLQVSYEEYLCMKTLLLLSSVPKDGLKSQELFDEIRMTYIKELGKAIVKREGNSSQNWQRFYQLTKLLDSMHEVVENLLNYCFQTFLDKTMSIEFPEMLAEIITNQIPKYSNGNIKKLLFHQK

[2] = molecular target: Glucocorticoid receptor (Homo sapiens) (UniProt P04150); test: GR-EFC Redistribution (AID 451; calls by dose curve; further: potency means the concentration at half of the fitted maximal effect); settings: CHO-K1 GR-EFC translocation, beta-gal luminescence, 2 h
Outline: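 CHO-K1 cells stably expressing nuclear-localized β-gal enzyme acceptor and GR fused C-terminally to the enzyme donor fragment; ligand-driven nuclear translocation restores β-gal by complementation. Compounds titrated up to 46 uM final, 2 h at 37 °C; luminescence read.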

[3] = molecular target: Mitogen-activated protein kinase 10 (Mus musculus) (UniProt Q61831); test: JNK3 AlphaScreen Assay (AID 530; active means well fitted curve in either direction with a large enough effect, not every such curve was filed as active;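 further: kinase came from lysate of stimulated human HepG2 cells; signal reports phosphorylation of biotinylated GST-cJun 1-79 at Ser73 with 10 µM ATP; on the % scale 0 is the no-effect control and ±100 the full control effect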); settings: JNK3 lysate, c-Jun phosphorylation; series mostly up to 25.6 µM
Outline: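 JNK3 came from HepG2 lysates pre-activated with IL-1beta and TNF-alpha and phosphorylated biotinylated GST-cJun (1-79) at 10 uM ATP, pH 7.6, room temperature. Compounds were titrated. AlphaScreen signal used anti-phospho-cJun (Ser73) antibody.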

[4] = qHTS Assay for Lipid Storage Modulators (AID 1519; calls by dose curve; on activity change, negative = inhibition: on the % scale 0 is the no-effect control and ±100 the full control effect); settings: Drosophila S3 cells, BODIPY lipid droplet/cell ratio, laser cytometry, cells loaded with oleic acid; for activity change, negative = inhibition: at 25.7 µM (top of the series)
Outline: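 Cells seeded at 5,000 per well were treated with compounds over a concentration series and loaded with oleic acid (400 uM, as added). Lipid droplet fluorescence (488 nm excitation, 500-530 nm channel) was read by laser-scanning cytometry and normalized to 20 uM Triacsin C.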

[5] = molecular target: Ubiquitin carboxyl-terminal hydrolase 1 (Homo sapiens) (UniProt O94782); test: Inhibitors of USP1/UAF1: Pilot qHTS (AID 504865); settings: purified USP1/UAF1, Ub-rhodamine cleavage fluorescence; series mostly up to 114 µM;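 further: rhodamine fluorescence freed from ubiquitin-rhodamine substrate followed over time; top concentration of the series differs between compounds; on the % scale 0 is the no-effect control and ±100 the full control effect; nearly all actives have a fitted effect of over 35% in size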
Chain of Ubiquitin carboxyl-terminal hydrolase 1 (Homo sapiens) (O94782 whole entry, looked up): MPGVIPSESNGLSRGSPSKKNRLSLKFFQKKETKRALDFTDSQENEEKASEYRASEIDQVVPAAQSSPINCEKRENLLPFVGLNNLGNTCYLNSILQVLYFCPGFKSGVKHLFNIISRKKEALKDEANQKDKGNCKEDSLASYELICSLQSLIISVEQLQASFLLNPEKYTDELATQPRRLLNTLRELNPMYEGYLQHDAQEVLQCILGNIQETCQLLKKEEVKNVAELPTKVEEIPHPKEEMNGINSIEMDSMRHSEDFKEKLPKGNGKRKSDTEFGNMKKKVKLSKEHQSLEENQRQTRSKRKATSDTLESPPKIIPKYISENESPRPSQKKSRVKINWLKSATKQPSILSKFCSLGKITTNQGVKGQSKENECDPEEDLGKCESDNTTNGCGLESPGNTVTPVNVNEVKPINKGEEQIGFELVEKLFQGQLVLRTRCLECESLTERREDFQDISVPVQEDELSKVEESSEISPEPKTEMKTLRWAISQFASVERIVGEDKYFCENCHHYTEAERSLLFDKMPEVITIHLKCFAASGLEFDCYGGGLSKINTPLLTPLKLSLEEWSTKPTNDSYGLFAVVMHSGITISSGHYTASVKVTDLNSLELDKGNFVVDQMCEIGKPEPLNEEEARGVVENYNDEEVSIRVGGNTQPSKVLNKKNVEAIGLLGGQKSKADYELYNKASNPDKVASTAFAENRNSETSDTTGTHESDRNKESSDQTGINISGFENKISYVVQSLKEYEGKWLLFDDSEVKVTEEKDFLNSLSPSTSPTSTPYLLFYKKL
Outline: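 USP1/UAF1 complex (1nM) preincubated with compound 15 min at room temperature, then Ub-Rho substrate (150nM final) added. Fluorescence read kinetically at 480/540 nm, 6 reads every 60 seconds. Buffer: 50mM HEPES pH 7.8, 0.5mM EDTA, 0.1 mg/ml BSA, 1mM TCEP, 0.01% Tween-20.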

[6] = molecular target: ATP-dependent 6-phosphofructokinase (Trypanosoma brucei brucei) (UniProt O15648); test: qHTS Assay to Find Inhibitors of T. brucei phosphofructokinase: hit validation (AID 492961);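 further: luminescence reports ADP formed as PFK phosphorylates fructose-6-phosphate with ATP; on the % scale 0 is the no-effect control and ±100 the full control effect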; settings: T. brucei PFK, ADP-Glo luminescence; series mostly up to 24.3 µM
Chain of ATP-dependent 6-phosphofructokinase (Trypanosoma brucei brucei) (O15648 whole entry, looked up): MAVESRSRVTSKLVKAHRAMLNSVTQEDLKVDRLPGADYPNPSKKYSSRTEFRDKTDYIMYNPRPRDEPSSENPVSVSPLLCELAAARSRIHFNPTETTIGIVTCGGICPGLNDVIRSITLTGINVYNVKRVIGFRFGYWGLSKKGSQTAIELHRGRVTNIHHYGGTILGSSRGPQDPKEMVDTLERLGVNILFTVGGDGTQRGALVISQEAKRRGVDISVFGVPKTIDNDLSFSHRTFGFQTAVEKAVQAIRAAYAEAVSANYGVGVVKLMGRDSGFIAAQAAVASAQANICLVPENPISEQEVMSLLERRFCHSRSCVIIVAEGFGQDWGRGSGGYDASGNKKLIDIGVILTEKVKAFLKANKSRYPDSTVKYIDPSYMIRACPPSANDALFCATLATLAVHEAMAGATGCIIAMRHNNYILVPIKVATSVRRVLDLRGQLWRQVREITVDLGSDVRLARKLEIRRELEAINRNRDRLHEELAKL
Outline: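 Percent activity derived from corrected luminescence, normalized between 0x and 1x enzyme controls, then fitted to concentration-response curves. Conditions: 1.25 nM PFK, 0.1 mM ATP, 0.5 mM F6P, 45 min RT.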

[7] = qHTS profiling for inhibitors of Plasmodium falciparum proliferation (AID 504749); further: nearly all actives have a fitted effect of over 60% in size; further: potency means the concentration at half of the fitted maximal effect;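 on activity, negative = inhibition: 0% = DMSO vehicle and full inhibition = artemisinin control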; settings: P. falciparum in erythrocytes, SYBR Green DNA, 72 h, at 12.8 µM (top of the series)
Outline: (§1)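 P. falciparum-infected erythrocytes (0.3% parasitemia, 2.5% hematocrit final) were exposed to compounds for 72 h at 37 C in 5% CO2, then lysed with SYBR Green buffer overnight at room temperature; parasite DNA fluorescence was normalized to artemisinin and DMSO controls.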

3D7 = test: as above; settings: P. falciparum in erythrocytes, SYBR Green DNA, 72 h; series mostly up to 12.8 µM
Outline: as §1

AS120 = test: as above; settings: P. falciparum in erythrocytes, SYBR Green DNA, 72 h; series mostly up to 12.8 µM
Outline: as §1

C2A = test: as above; settings: P. falciparum in erythrocytes, SYBR Green DNA, 72 h; series mostly up to 12.8 µM
Outline: as §1

CP217 = test: as above; settings: P. falciparum in erythrocytes, SYBR Green DNA, 72 h; series mostly up to 12.8 µM
Outline: as §1

CP237 = test: as above; settings: P. falciparum in erythrocytes, SYBR Green DNA, 72 h; series mostly up to 12.8 µM
Outline: as §1

CP238 = test: as above; settings: P. falciparum in erythrocytes, SYBR Green DNA, 72 h; series mostly up to 12.8 µM
Outline: as §1

CP262 = test: as above; settings: P. falciparum in erythrocytes, SYBR Green DNA, 72 h; series mostly up to 12.8 µM
Outline: as §1

CP269 = test: as above; settings: P. falciparum in erythrocytes, SYBR Green DNA, 72 h; series mostly up to 12.8 µM
Outline: as §1

CP297 = test: as above; settings: P. falciparum in erythrocytes, SYBR Green DNA, 72 h; series mostly up to 12.8 µM
Outline: as §1

ECU = test: as above; settings: P. falciparum in erythrocytes, SYBR Green DNA, 72 h; series mostly up to 12.8 µM
Outline: as §1

SC27B = test: as above; settings: P. falciparum in erythrocytes, SYBR Green DNA, 72 h; series mostly up to 12.8 µM
Outline: as §1

CP252 = test: as above; settings: P. falciparum in erythrocytes, SYBR Green DNA, 72 h; series mostly up to 12.8 µM
Outline: as §1

PAD = test: as above; settings: P. falciparum in erythrocytes, SYBR Green DNA, 72 h; series mostly up to 12.8 µM
Outline: as §1

[8] = measured here: cell count channel max response
[9] = measured here: lipid channel max response

CC[N+]1(C)[C@@H]2CC[C@H]1CC(OC(=O)[C@H]1CC[C@@](C(=O)OC3C[C@H]4CC[C@@H](C3)[N+]4(C)CC)(c3ccccc3)c3ccccc31)C2 (stereo partly drawn)
-11.7%: max response [4, 8]
inactive: Potency [1] > 20.6 µM | Potency [2] > 20.6 µM | Potency [3] | activity change, negative = inhibition [4] -4.59% | Potency [5]
-14.8%: max response [4, 9]

CCN1CCC[C@@H](OC(=O)C(c2ccccc2)c2ccccc2)C1
-10.4%: max response [4, 9]
-3.56%: max response [4, 8]
inactive: Potency [1] > 20.6 µM | Potency [2] > 20.6 µM | Potency [3] | activity change, negative = inhibition [4] -6.3% | outcome [6] | activity, negative = inhibition ([7]; parasite line A) 0.857% | activity, negative = inhibition ([7]; parasite line B) -1.3% | Potency (3D7) | Potency (AS120) | Potency (C2A) | Potency (CP217) | Potency (CP238) | Potency (CP262) | Potency (CP269) | Potency (CP297) | Potency (ECU) | Potency (SC27B)
active: Potency (CP237) 1.78 µM

Nc1nc(=S)c2ncn([C@H]3O[C@@H](CO)[C@@H](O)[C@@H]3O)c2[nH]1
inactive: Potency [1] > 20.6 µM | Potency [2] > 20.6 µM | Potency [3] | activity change, negative = inhibition [4] -1.4% | Potency [5]
2.2%: max response [4, 8]
-3.95%: max response [4, 9]

C[C@H](NCCC(c1ccccc1)c1ccccc1)c1ccccc1
-21.2%: max response [4, 8]
-22.3%: max response [4, 9]
inactive: Potency [1] > 20.6 µM | Potency [2] > 20.6 µM | Potency [3] | activity change, negative = inhibition [4] -3.52% | Potency [5]

CC1(C)[C@@H](OC(=O)CCC(=O)O)CC[C@@]2(C)[C@H]1CC[C@@]1(C)[C@H]2C(=O)C=C2[C@H]3C[C@](C)(C(=O)O)CC[C@]3(C)CC[C@@]21C
-2.85%: max response [4, 9]
inactive: Potency [1] > 20.6 µM | Potency [2] > 20.6 µM | Potency [3] | activity change, negative = inhibition [4] -0.623% | outcome [6] | Potency [5] | activity, negative = inhibition ([7]; parasite line A) -5.96% | activity, negative = inhibition ([7]; parasite line B) 13.4% | Potency (3D7) | Potency (AS120) | Potency (C2A) | Potency (CP217) | Potency (CP237) | Potency (CP238) | Potency (CP252) | Potency (CP262) | Potency (CP269) | Potency (CP297) | Potency (ECU) | Potency (PAD) | Potency (SC27B)
-1.7%: max response [4, 8]

C[C@@H](CNC1CCCCC1)OC(=O)c1ccccc1
-19.5%: max response [4, 9]
active: Potency (CP237) 3.16 µM | Potency (PAD) 3.16 µM | Potency (SC27B) 3.55 µM
inactive: Potency [1] > 20.6 µM | Potency [2] > 20.6 µM | Potency [3] | activity change, negative = inhibition [4] -3.84% | outcome [6] | Potency [5] | Potency (C2A) | Potency (CP252) | Potency (CP262)
-16.8%: max response [4, 8]
